Reference: PubChem BioAssay (NCATS)
Records with an inconclusive call do not appear. Unmarked numbers belong to inactive results. The source made the active and inactive calls. Calls come from the whole dose curve; as a rule, active = well fitted inhibition curve with a large enough effect in the repeat runs; inconclusive = weak or mixed curves; inactive = no such curve, though single readings can be large or run the other way.

Biological target: Cytochrome P450 2C9 (Homo sapiens) (UniProt P11712)
Test: Cytochrome P450 family 2 subfamily C member 9 (CYP2C9) small molecule antagonists: luciferase biochemical (cell-free) qHTS assay (AID 1645842); note: nearly all actives have a fitted effect of over 55% in size
Conditions: P450-Glo CYP2C9 enzyme assay, luciferin luminescence; series mostly up to 57.4 µM; activity change, negative = inhibition: at the top concentration
Procedure, shortened: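 P450-Glo CYP2C9 system: proluciferin substrate with enzyme in mix containing 0.4% BSA, 10 min at room temperature, then NADPH regeneration solution added and incubated 1 h at 37C. Detection reagent stopped reaction; luminescence read after 20 min as RLU.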
% is set by controls: 0 for no effect and ±100 for the full control effect; potency is the fitted concentration of half-maximal effect.

Chain of Cytochrome P450 2C9 (Homo sapiens) (P11712 whole entry, looked up): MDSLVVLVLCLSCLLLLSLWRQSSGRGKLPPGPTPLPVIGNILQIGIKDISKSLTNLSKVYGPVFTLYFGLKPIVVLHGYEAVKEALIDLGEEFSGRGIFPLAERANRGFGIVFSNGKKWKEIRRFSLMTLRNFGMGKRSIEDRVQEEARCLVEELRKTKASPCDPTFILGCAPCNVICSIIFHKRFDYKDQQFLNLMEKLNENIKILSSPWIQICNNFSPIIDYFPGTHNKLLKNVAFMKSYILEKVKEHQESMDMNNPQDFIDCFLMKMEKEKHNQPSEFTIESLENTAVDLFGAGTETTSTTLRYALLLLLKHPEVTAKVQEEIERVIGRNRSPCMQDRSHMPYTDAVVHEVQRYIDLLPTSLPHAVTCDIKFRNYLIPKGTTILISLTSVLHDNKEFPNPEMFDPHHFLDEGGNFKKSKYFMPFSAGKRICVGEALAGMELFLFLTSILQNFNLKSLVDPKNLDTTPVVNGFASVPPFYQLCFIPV

| SMILES | activity change, negative = inhibition | Potency |
| --- | --- | --- |
| O=C(O)C(=O)Nc1cccc(-c2nn[nH]n2)c1 | 1.48% | – |
| C/C(=N\O)[C@@H](C)NCC(C)(C)CN[C@H](C)/C(C)=N/O | -11.8% | – |
| C#Cc1ccc(-c2ccccc2F)cc1 | – | 12 µM (active) |
| CC(=O)c1ccc(O)c(C(N)=O)c1 | 9.79% | – |
| Cc1ccc2c(Cl)cc(Cl)c(O)c2n1 | 0.716% | – |
| CC(=O)O[C@@H]1CC2C3CCc4cc(OC(=O)c5ccccc5)ccc4C3CCC2(C)[C@H]1OC(C)=O (some centres not stated) | 1.5% | – |
| Nc1ccc(C(=O)OCC(O)CO)cc1 (configuration not stated) | -8.29% | – |
| O=C1OC2(c3ccccc31)c1cc(I)c(O)c(I)c1Oc1c2cc(I)c(O)c1I | – | 19.5 µM (active) |
| CN1Cc2cc(C(=O)N3CCC(C4CCNCC4)CC3)ccc2NC(CC(=O)O)C1=O (configuration not stated) | 2.32% | – |
| NCC[C@H](O)C(=O)N[C@@H]1C[C@H](N)[C@@H](O[C@H]2O[C@H](CN)[C@@H](O)[C@H](O)[C@@H]2O)[C@H](O)[C@@H]1O[C@H]1O[C@H](CO)[C@@H](O)[C@H](N)[C@@H]1O | 1.19% [at 0.91 µM] | – |
| CCOc1c(N2CCOCC2)cnn(C)c1=O | 5.4% | – |
| COc1cc(S(N)(=O)=O)cc(C(=O)O)c1OC | -0.398% | – |
| CC1CC(=O)NN=C1c1ccc(NCC(C)(C)NCC(O)COc2cc(Cl)ccc2C#N)cc1 (configuration not stated) | – | 0.977 µM (active) |
| NC(=O)COCCN1CCN(C(c2ccccc2)c2ccc(Cl)cc2)CC1 (configuration not stated) | 3.72% | – |
| CO/N=C(\C(=O)O)c1csc(NC(=O)CCl)n1 | 5.44% | – |
| C1N2CN3CN1CN(C2)C3 | 13.8% | – |
| CC(C)C(=O)Nc1cccc(C(F)(F)F)c1 | 4.62% | – |
